Results as given in PubChem BioAssay (NCATS).
Results filed as inconclusive are left out. Entries that show only a call come without a potency. Activity calls are given as the source filed them. Calls come from the whole dose curve; as a rule, active = well fitted curve in the direction sought with a large enough effect; inconclusive = small, poorly fitted or top-dose-only effect, or another doubt; inactive = no such curve, though single readings can be large; an effect the other way counts as inactive or inconclusive.

Test: S16 Schwann cell viability assay (CellTiter-Glo assay) (AID 624031);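 note: cellular ATP luminescence as a viability measure; nearly all actives have a fitted effect of over 70% in size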
Conditions: S16 rat Schwann cells viability, 24 h; series mostly up to 57.5 µM
How it was run: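 CellTiter-Glo ATP luminescence counter-screen in untransfected S16 rat Schwann cells, 24h compound exposure at 37 degree Celsius after overnight seeding (500-750 cells/well); response scaled between cell-free wells and DMSO (0% activity), curves classed by r2 and magnitude.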

SMILES	Potency
C[S+](C)CC[C@H](N)C(=O)O	inactive
NC(=O)C1CC2(NC(=O)NC2=O)c2cc(F)ccc2O1 (configuration not stated)	inactive
CN1[C@@H]2CC[C@@H]1CC(OC(=O)[C@H](CO)c1ccccc1)C2 (some centres not stated)	inactive
CCCCCCCCCCCC(=O)OCC(O)C1OCC(O)C1O (configuration not stated)	inactive
C/C1=C2/[N-]C(C(CC(N)=O)[C@@]2(C)CCC(=O)NCC(C)OP(=O)([O-])O[C@H]2[C@@H](O)[C@@H](n3cnc4cc(C)c(C)cc43)O[C@@H]2CO)[C@]2(C)N=C(/C(C)=C3N=C(/C=C4N=C1C(CCC(N)=O)C\4(C)C)[C@@H](CCC(N)=O)[C@]\3(C)CC(N)=O)[C@@H](CCC(N)=O)[C@]2(C)CC(N)=O.CC(=O)O.[Co] (some centres not stated)	inactive
CC1(C)OC[C@@H]2O[C@@]3(C(=O)O)OC(C)(C)O[C@@H]3[C@@H]2O1	inactive
NC(=O)NC(CCC(=O)O)C(=O)O (configuration not stated)	inactive
COC1CC2CCC(C)[C@](O)(O2)C(=O)C(=O)N2CCCCC2C(=O)OC(C(C)CC2CCC(O)C(OC)C2)CC(=O)C(C)/C=C(/C)C(O)C(OC)C(=O)C(C)CC(C)C=CC=C/C=C\1C (some centres not stated)	inactive
CC(=O)OCC(=O)[C@@]1(O)CCC2C3C[C@H](C)C4=CC(=O)C=CC4(C)C3C(O)CC21C (some centres not stated)	inactive
CN[C@H](C)CCC=C(C)C	inactive
CC1(C)C2CC[C@]1(C)[C@@H](O)C2	inactive
OCC1O[C@H](Oc2ccc(O)cc2)C(O)C(O)C1O (some centres not stated)	inactive
Nc1nc(F)nc2c1ncn2[C@@H]1O[C@H](CO)[C@@H](O)[C@H]1O	inactive
CC1OC(OC2CCC3(C)C(CCC4C3CC(O)C3(C)C(C5=CC(=O)OC5)CCC43O)C2)CC(O)C1OC1CC(O)C(OC2CC(O)C(OC3OC(CO)C(O)C(O)C3O)C(C)O2)C(C)O1 (configuration not stated)	inactive
CC1OC(OCC2OC(Oc3c(-c4ccc(OCCO)c(OCCO)c4)oc4cc(OCCO)cc(O)c4c3=O)C(O)C(O)C2O)[C@@H](O)C(O)C1O (some centres not stated)	inactive

Test: S16 Schwann cell PMP22 intronic element firefly luciferase assay (AID 624032); note: nearly all actives have a fitted effect of over 30% in size; note: potency is the fitted concentration of half-maximal effect
Conditions: S16 rat Schwann cells, PMP22 element FLuc, 24 h; series mostly up to 57.5 µM
How it was run: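 Luciferase reporter of PMP22 intronic-element expression in stably transfected S16 rat Schwann cells, read by ONE-Glo luminescence after 24 h compound exposure at 37 C. Activity scaled between DMSO (0%) and positive-control PTC124; concentration-effect curves quality-classified.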

SMILES	Potency
CCCCC(=O)OCC(=O)[C@]1(O)Cc2c(O)c3c(c(O)c2[C@H](OC2CC(NC(=O)C(F)(F)F)C(O)C(C)O2)C1)C(=O)c1c(OC)cccc1C3=O (some centres not stated)	721 nM (active)
C[C@H]1OC(OC2C(O)[C@@H](O)C(OC3C(O)[C@@H](O)C(O)O[C@@H]3CO)O[C@@H]2CO)[C@H](O)C(O)C1N[C@H]1C=C(CO)[C@@H](O)[C@H](O)C1O (some centres not stated)	inactive
CCN(CC)CC(=O)Nc1c(C)cc(C)cc1C	inactive
CC(=O)N[C@H]1[C@H](O[C@@H]2c3ccc(c(Cl)c3)Oc3cc4cc(c3O[C@@H]3O[C@H](CO)[C@@H](O)[C@H](O)C3C)Oc3ccc(cc3Cl)C[C@H]3NC(=O)[C@@H](N)c5ccc(O)c(c5)Oc5cc(O)cc(c5)[C@H](NC3=O)C(=O)N[C@H]4C(=O)N[C@H]3C(=O)N[C@@H]2C(=O)N[C@@H](C(=O)O)c2cc(O)cc(O[C@H]4O[C@H](CO)[C@@H](O)C(O)[C@@H]4O)c2-c2cc3ccc2O)O[C@H](CO)[C@@H](O)[C@@H]1O (some centres not stated)	inactive
NC(=O)c1ncn(C2OC(CO)C(O)C2O)c1N (configuration not stated)	inactive
C[C@H]1[C@@H](OC(=O)CCC(=O)O)OC2OC3(C)CC[C@H]4[C@H](C)CC[C@@H]1[C@@]24OO3 (some centres not stated)	2560 nM (active)
CC1(Cn2ccnn2)[C@H](C(=O)O)N2C(=O)C[C@H]2S1(=O)=O (some centres not stated)	inactive
CN(C)CC/C=C1\c2ccccc2COc2ccc(CC(=O)O)cc21	inactive
CCCC(=O)O[C@]1(C(=O)COC(C)=O)CC[C@H]2C3C[C@H](F)C4=CC(=O)C=CC4(C)[C@@]3(F)[C@@H](O)CC21C (some centres not stated)	inactive
COc1cc2c(cc1O)CCN[C@@]21CS[C@H]2c3c(OC(C)=O)c(C)c4c(c3C(COC1=O)N1C2C2c3c(cc(C)c(OC)c3O)CC([C@@H]1O)N2C)OCO4 (some centres not stated)	inactive
CC(CCC(=O)O)C1CCC2C3C(=O)C[C@@H]4CC(=O)CC[C@@]4(C)C3CC(=O)[C@]12C (some centres not stated)	inactive
O=C(OC[C@@H]1O[C@@](O)(COC(=O)c2cccnc2)[C@H](OC(=O)c2cccnc2)[C@H]1OC(=O)c1cccnc1)c1cccnc1	2560 nM (active)
O=[N+]([O-])O[C@H]1CO[C@H]2[C@@H]1OC[C@H]2O	inactive
NC[C@@H]1O[C@H](OC2[C@@H](CO)O[C@@H](OC3[C@H](O)[C@H](N)C[C@H](N)[C@H]3OC3O[C@H](CO)[C@@H](O)[C@H](O)[C@@H]3N)[C@H]2O)C(N)[C@H](O)[C@@H]1O (some centres not stated)	inactive
Cc1ccc(S(=O)(=O)NC(=O)NC(C)Cc2ccccc2)cc1 (configuration not stated)	inactive
OCCOC[C@H]1O[C@H](OCCO)[C@H](OCCO)[C@@H](OCCO)[C@@H]1OCCO (tested in a mixture with another compound)	inactive

SMILES	Potency
C[S+](C)CC[C@H](N)C(=O)O	inactive
CC[C@@H]1/C=C(\C)C[C@H](C)C[C@H](OC)[C@H]2O[C@@](O)(C(=O)C(=O)N3CCCC[C@H]3C(=O)O[C@H](/C(C)=C/[C@@H]3CC[C@H](Cl)[C@H](OC)C3)[C@H](C)[C@@H](O)CC1=O)[C@H](C)C[C@@H]2OC	inactive
NC(=O)C1CC2(NC(=O)NC2=O)c2cc(F)ccc2O1 (configuration not stated)	inactive
CN1[C@@H]2CC[C@@H]1CC(OC(=O)[C@H](CO)c1ccccc1)C2 (some centres not stated)	inactive
CCCCCCCCCCCC(=O)OCC(O)C1OCC(O)C1O (configuration not stated)	inactive
C/C1=C2/[N-]C(C(CC(N)=O)[C@@]2(C)CCC(=O)NCC(C)OP(=O)([O-])O[C@H]2[C@@H](O)[C@@H](n3cnc4cc(C)c(C)cc43)O[C@@H]2CO)[C@]2(C)N=C(/C(C)=C3N=C(/C=C4N=C1C(CCC(N)=O)C\4(C)C)[C@@H](CCC(N)=O)[C@]\3(C)CC(N)=O)[C@@H](CCC(N)=O)[C@]2(C)CC(N)=O.CC(=O)O.[Co] (some centres not stated)	2560 nM (active)
CC1(C)OC[C@@H]2O[C@@]3(C(=O)O)OC(C)(C)O[C@@H]3[C@@H]2O1	inactive
Cc1ccccc1N1C(=O)c2cc(N)ccc2N/C1=C\F	inactive
CCC(C(=O)O)C1OC(C(C)C(O)C(C)C(=O)C(CC)C2OC3(C=CC(O)C4(CCC(C)(C5CCC(O)(CC)C(C)O5)O4)O3)C(C)CC2C)C(C)CC1C (configuration not stated)	102 nM (active)
NC(=O)NC(CCC(=O)O)C(=O)O (configuration not stated)	inactive
CC(=O)OCC(=O)[C@@]1(O)CCC2C3C[C@H](C)C4=CC(=O)C=CC4(C)C3C(O)CC21C (some centres not stated)	inactive
CN[C@H](C)CCC=C(C)C	inactive
OCC1O[C@H](Oc2ccc(O)cc2)C(O)C(O)C1O (some centres not stated)	inactive
Nc1nc(F)nc2c1ncn2[C@@H]1O[C@H](CO)[C@@H](O)[C@H]1O	inactive
CC1OC(OC2CCC3(C)C(CCC4C3CC(O)C3(C)C(C5=CC(=O)OC5)CCC43O)C2)CC(O)C1OC1CC(O)C(OC2CC(O)C(OC3OC(CO)C(O)C(O)C3O)C(C)O2)C(C)O1 (configuration not stated)	inactive
CC1OC(OCC2OC(Oc3c(-c4ccc(OCCO)c(OCCO)c4)oc4cc(OCCO)cc(O)c4c3=O)C(O)C(O)C2O)[C@@H](O)C(O)C1O (some centres not stated)	inactive
